From PubChem BioAssay (EPA / NIEHS)
Results filed as inconclusive are left out. Active and inactive are the calls of the source. The calls were made as follows: active = hit-call score of the fitted dose curve at least 0.9, where 1 is the maximum; inconclusive = response in the unintended direction; inactive = score below 0.9.

Legend:
[1] = target: Estrogen receptor (Homo sapiens) (UniProt P03372); test: OT_ER_ERaERa_1440: Odyssey Thera (OT) 24-hour HEK293T Protein-Complementation Assay for Estrogen Receptor-alpha/-alpha Homodimer (AID 2283349);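 also: hits raise fluorescence above DMSO for agonists and antagonists alike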
Estrogen receptor (Homo sapiens), sequence (P03372 whole entry, looked up, the tested form may be a part): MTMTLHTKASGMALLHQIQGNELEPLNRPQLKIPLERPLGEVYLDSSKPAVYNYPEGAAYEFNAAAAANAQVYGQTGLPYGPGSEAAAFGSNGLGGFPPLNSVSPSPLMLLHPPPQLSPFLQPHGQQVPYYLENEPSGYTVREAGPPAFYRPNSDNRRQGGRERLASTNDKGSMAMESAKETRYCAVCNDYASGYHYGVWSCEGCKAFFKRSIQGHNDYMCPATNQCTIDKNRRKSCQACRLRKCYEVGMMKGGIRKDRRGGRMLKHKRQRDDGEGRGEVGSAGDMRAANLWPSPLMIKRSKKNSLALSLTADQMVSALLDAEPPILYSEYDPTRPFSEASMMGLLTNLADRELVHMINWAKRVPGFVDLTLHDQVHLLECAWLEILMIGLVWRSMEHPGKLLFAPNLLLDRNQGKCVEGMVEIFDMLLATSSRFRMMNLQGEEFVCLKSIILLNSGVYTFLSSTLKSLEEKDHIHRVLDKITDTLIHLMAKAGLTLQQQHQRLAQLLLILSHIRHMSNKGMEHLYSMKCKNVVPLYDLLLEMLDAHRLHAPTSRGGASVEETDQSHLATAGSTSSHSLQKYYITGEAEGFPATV
Procedure, shortened: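 Readout is the rise in mean fluorescence from reporter fragment complementation when ERα LBD (aa 310-547) units dimerize in HEK293T cells. Measured 24 h after dosing and analysed as increase over DMSO control.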

[2] = target: Bile acid receptor (Homo sapiens) (UniProt Q96RI1); test: NVS_NR_hFXR_Antagonist: NovaScreen (NVS) Nuclear Receptor Binding Assay for human Farnesoid X Receptor Antagonism (FXR) (AID 2283350)
Bile acid receptor (Homo sapiens), sequence (Q96RI1 whole entry, looked up): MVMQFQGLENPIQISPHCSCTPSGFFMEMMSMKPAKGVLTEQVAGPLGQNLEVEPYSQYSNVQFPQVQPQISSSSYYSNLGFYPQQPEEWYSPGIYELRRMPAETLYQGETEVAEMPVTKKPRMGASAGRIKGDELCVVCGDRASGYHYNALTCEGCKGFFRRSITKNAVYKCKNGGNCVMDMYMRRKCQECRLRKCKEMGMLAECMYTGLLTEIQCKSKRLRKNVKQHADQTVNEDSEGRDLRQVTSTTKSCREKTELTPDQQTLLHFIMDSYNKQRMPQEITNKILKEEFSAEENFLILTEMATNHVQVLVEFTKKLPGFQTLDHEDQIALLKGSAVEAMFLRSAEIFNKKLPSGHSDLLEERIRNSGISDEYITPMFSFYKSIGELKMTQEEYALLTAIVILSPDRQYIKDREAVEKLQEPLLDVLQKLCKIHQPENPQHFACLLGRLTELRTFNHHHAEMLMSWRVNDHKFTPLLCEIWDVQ
Procedure, shortened: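 Cell-free TR-FRET ligand-binding read-out on human FXR (NR1H4) in antagonist mode, measured 1 h after dosing. Primary screen in duplicate at 25 uM, actives retested in concentration series; signal loss scored versus DMSO.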

[3] = target: Estrogen receptor (Homo sapiens) (UniProt P03372); test: OT_ER_ERaERa_0480: Odyssey Thera (OT) 8-hour HEK293T Protein-Complementation Assay for Estrogen Receptor-alpha/-alpha Homodimer (AID 2283351);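 also: rise in fluorescence from reassembled reporter fragments on ERα LBD homodimer in nucleus or whole cell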
Procedure, shortened: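 The readout is complementation of fragments fused to the human ER alpha ligand-binding domain (aa 310-547), stably expressed in HEK293T cells. After 8 h of exposure, the increase in nuclear/cytoplasmic fluorescence was measured by laser scanning cytometry and fitted relative to DMSO.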

[4] = target: T1, Estrogen receptor (Homo sapiens) + Estrogen receptor beta (Homo sapiens) (UniProt P03372+Q92731); test: OT_ER_ERaERb_0480: Odyssey Thera (OT) 8-hour HEK293T Protein-Complementation Assay for Estrogen Receptor-alpha/-beta Heterodimer (AID 2283352)
Procedure, shortened: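 HEK293T protein-fragment complementation assay of ER-alpha/ER-beta LBD heterodimerisation, read 8 h after dosing. Mean nuclear/cytoplasmic fluorescence intensity measured by laser scanning cytometry; gain of signal fitted relative to DMSO.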

[5] = target: T1, Estrogen receptor (Homo sapiens) + Estrogen receptor beta (Homo sapiens); test: OT_ER_ERaERb_1440: Odyssey Thera (OT) 24-hour HEK293T Protein-Complementation Assay for Estrogen Receptor-alpha/-beta Homodimer (AID 2283356);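 also: heteromer of ER alpha and ER beta binding domains; hits raise reporter fluorescence and both agonists and antagonists give an increase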
Procedure, shortened: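 HEK293T stably expressing a PCA of ER alpha LBD (aa 310-547) and ER beta LBD (aa 263-489). After 24 h compound exposure, mean fluorescence intensity in nucleus (agonists) or nucleus and cytoplasm (antagonists) measured by laser scanning cytometry versus vehicle.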

[6] = tested on: NCBI gene 100848466; test: NVS_NR_bPR: NovaScreen (NVS) Nuclear Receptor Binding Assay for bovine Progextron Receptor (PR) (AID 2283343);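 also: actives lower bound radioligand signal below DMSO meaning displacement of the label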
Procedure, shortened: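 Bovine uterine membrane preparation, cell-free; radioligand competitive displacement measured by scintillation counting 18 hours after dosing. Loss of signal versus DMSO baseline indicates binding; primary HTS single concentration 25 uM in duplicate, actives followed in concentration series.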

[7] = target: chimpanzee Androgen Receptor (AR), AR (gene 747460) (UniProt O97775); test: NVS_NR_cAR: NovaScreen (NVS) Nuclear Receptor Binding Assay for chimpanzee Androgen Receptor (AR) (AID 2283346);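 also: radioligand displacement from AR measured by scintillation counting in a cell-free assay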
Procedure, shortened: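 Cell-free radioligand displacement using receptor protein extracted from Sf9/Sf21 cells; bound radioligand measured by scintillation counting 72 hours after chemical dosing. Loss of signal versus DMSO baseline indicates binding; primary screen single-concentration in duplicate at 25 uM, actives followed in concentration series.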

[8] = target: human Peroxisome Proliferator-activated Receptor alpha (PPARa), PPARA (gene 5465) (UniProt Q07869); test: NVS_NR_hPPARa: NovaScreen (NVS) Nuclear Receptor Binding Assay for human Peroxisome Proliferator-activated Receptor alpha (PPARa) (AID 2283359);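 also: activity means loss of TR-FRET signal versus DMSO baseline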
human Peroxisome Proliferator-activated Receptor alpha (PPARa), PPARA (gene 5465), sequence (Q07869 whole entry, looked up): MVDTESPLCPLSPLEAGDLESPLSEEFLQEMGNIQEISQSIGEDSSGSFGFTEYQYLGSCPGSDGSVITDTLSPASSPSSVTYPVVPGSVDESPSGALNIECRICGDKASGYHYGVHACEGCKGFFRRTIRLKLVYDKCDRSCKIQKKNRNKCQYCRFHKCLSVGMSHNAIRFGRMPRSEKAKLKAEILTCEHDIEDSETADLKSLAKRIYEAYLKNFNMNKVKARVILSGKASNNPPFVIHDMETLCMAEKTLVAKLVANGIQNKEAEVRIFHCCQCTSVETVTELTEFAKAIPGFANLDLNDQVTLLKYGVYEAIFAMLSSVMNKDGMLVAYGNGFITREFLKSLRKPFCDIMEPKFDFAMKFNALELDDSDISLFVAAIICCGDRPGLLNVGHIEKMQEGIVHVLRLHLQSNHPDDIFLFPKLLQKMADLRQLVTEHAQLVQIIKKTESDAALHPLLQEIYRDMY
Procedure, shortened: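 Cell-free binding assay with extracted human protein, read by TR-FRET 1 h after chemical dosing. Loss of signal relative to DMSO baseline indicates binding. Primary screen used duplicate single concentration (25 uM); actives followed up in concentration series.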

[9] = target: PGR (gene 5241) (UniProt P06401); test: NVS_NR_hPR: NovaScreen (NVS) Nuclear Receptor Binding Assay for human Progestron Receptor (PR) (AID 2283360)
Procedure, shortened: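 Competitive displacement of a labelled radioligand from T47D-derived receptor protein is measured in a cell-free format. Initial testing uses 25 uM in duplicate, with positive and negative controls on every plate.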

[10] = target: Glucocorticoid receptor (Homo sapiens) (UniProt P04150); test: NVS_NR_hGR: NovaScreen (NVS) Nuclear Receptor Binding Assay for human Glucocorticoid Receptor (GR) (AID 2283363);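 as to AC50: activity is loss of specific radioligand binding signal relative to DMSO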
Glucocorticoid receptor (Homo sapiens), sequence (P04150 whole entry, looked up): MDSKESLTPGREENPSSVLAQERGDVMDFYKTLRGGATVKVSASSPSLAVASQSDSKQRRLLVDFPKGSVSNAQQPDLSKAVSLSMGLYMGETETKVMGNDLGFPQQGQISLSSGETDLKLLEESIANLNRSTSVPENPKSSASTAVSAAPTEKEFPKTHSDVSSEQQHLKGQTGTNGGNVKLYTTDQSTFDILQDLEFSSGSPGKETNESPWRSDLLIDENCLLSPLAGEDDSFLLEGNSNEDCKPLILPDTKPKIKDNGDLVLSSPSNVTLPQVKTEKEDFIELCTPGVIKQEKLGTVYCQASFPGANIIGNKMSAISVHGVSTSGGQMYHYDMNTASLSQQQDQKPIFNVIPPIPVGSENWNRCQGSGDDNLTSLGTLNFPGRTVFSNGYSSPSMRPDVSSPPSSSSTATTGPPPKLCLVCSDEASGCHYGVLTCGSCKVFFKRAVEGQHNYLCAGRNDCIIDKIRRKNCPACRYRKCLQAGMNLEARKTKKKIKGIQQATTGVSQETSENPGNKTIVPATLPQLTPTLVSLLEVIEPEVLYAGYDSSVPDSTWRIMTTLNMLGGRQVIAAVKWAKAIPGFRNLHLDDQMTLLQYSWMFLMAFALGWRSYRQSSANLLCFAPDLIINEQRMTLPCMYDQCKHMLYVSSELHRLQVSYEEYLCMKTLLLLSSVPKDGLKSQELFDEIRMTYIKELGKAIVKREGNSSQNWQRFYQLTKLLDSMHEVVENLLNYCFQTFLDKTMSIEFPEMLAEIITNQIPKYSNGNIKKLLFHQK
Procedure, shortened: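 Cell-free radioligand binding with extracted receptor protein, read by filter-based scintillation counting 16 hours after dosing. Loss of specific signal versus DMSO baseline was scored. Primary screen ran in duplicate at 25 uM; actives were followed up in concentration series.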

[11] = target: bovine Estrogen Receptor (ER), ESR1 (gene 407238) (UniProt P49884); test: NVS_NR_bER: NovaScreen (NVS) Nuclear Receptor Binding Assay for bovine Estrogen Receptor (ER) (AID 2283345);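 also: actives lower the bound radioligand count which means they displace the ER ligand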
bovine Estrogen Receptor (ER), ESR1 (gene 407238), sequence (P49884 whole entry, looked up): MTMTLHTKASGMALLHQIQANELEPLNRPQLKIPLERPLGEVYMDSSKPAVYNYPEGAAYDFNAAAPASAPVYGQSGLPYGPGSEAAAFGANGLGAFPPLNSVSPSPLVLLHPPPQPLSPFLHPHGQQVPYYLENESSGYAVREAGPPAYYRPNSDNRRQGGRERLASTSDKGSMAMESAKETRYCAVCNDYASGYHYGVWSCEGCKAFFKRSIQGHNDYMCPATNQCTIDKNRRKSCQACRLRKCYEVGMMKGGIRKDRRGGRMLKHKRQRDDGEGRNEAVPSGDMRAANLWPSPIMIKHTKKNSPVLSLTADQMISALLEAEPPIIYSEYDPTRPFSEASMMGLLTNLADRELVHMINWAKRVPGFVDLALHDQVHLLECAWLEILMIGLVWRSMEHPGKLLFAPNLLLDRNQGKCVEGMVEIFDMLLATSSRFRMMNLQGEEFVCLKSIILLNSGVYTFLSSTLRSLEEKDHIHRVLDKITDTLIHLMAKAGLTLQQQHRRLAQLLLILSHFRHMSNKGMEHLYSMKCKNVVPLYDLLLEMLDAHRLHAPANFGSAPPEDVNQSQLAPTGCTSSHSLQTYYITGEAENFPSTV
Procedure, shortened: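 Bovine uterine membranes; tritiated or iodinated radioligand; competitive displacement; 18 h; scintillation read; DMSO negative control; 25 uM duplicates, then concentration series for actives.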

[12] = target: Estrogen receptor (Homo sapiens) (UniProt P03372); test: NVS_NR_hER: NovaScreen (NVS) Nuclear Receptor Binding Assay for human Estrogen Receptor (ER) (AID 2283348)
Procedure, shortened: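 Cell-free radioligand binding with protein extracted from MCF7 cells; scintillation counting 18 hours after dosing. Loss of signal versus DMSO baseline read as displacement; primary single-concentration screen at 25 uM in duplicate, actives retested in concentration series.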

[13] = target: Estrogen receptor beta (Homo sapiens) (UniProt Q92731); test: OT_ER_ERbERb_0480: Odyssey Thera (OT) 8-hour HEK293T Protein-Complementation Assay for Estrogen Receptor-beta/-beta Homodimer (AID 2283357);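 also: active means signal gain over DMSO baseline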
Procedure, shortened: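 Readout: increase in mean fluorescence intensity (nucleus for agonists; nucleus plus cytoplasm for antagonists) relative to DMSO, from a reporter-fragment complementation of human ER-beta LBD homodimer in HEK293T cells dosed 8 hours.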

[14] = target: Androgen Receptor/SRC-1 Co-activator, AR (gene 367) (UniProt P10275); test: OT_AR_ARSRC1_0960: Odyssey Thera (OT) 16-hour HEK293T Protein-Complementation Assay for Androgen Receptor/SRC-1 Co-activator (AID 2283353);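 also: actives raise the signal above DMSO so potency reflects increased AR and SRC-1 complex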
Androgen Receptor/SRC-1 Co-activator, AR (gene 367), sequence (P10275 whole entry, looked up, the tested form may be a part): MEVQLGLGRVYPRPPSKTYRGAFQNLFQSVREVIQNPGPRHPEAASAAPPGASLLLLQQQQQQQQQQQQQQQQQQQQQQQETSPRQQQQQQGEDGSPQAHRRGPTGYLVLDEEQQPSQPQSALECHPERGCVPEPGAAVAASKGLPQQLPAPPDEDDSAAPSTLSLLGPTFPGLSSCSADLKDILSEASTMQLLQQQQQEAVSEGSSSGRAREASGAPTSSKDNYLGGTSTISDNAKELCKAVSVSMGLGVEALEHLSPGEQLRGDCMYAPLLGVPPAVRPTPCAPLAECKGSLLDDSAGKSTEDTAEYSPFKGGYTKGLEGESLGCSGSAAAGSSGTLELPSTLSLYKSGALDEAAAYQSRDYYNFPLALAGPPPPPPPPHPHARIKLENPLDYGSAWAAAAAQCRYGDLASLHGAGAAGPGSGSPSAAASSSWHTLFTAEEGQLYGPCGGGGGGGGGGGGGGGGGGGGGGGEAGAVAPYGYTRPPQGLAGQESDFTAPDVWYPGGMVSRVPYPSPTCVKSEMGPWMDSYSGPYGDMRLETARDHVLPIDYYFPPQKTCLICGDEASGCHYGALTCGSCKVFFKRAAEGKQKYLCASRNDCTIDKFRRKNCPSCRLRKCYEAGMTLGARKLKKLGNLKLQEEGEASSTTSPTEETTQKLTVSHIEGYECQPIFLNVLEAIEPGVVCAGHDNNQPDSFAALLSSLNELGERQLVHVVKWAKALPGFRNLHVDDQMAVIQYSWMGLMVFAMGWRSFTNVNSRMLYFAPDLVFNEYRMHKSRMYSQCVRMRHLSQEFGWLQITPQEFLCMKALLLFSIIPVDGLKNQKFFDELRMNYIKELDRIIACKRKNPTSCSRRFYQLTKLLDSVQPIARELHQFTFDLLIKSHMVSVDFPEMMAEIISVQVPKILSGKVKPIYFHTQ
Procedure, shortened: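 HEK293T cells stably expressing AR and SRC-1 fused to Venus YFP fragments, imaged 16 h after dosing. Nuclear/cytoplasmic fluorescence ratio at 488 nm from at least 400 cells per image; gain of signal relative to DMSO.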

[15] = target: Androgen Receptor/SRC-1 Co-activator, AR (gene 367) (UniProt P10275); test: OT_AR_ARSRC1_0480: Odyssey Thera (OT) 8-hour HEK293T Protein-Complementation Assay for Androgen Receptor/SRC-1 Co-activator (AID 2283354);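 also: hits raise the complementation signal above DMSO so AC50 marks enhancers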
Procedure, shortened: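 HEK293T cells stably expressing AR and SRC-1 fused to split Venus YFP fragments via (Gly4Ser)2 linkers were read 8 h after compound dosing. Complementation was imaged at 488 and 635nm, and nuclear/cytoplasmic fluorescence ratio (488nm) was taken over ≥400 cells; gain-of-signal versus DMSO.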

[16] = target: Retinoic acid receptor alpha (Homo sapiens) (UniProt P10276); test: NVS_NR_hRARa_Agonist: NovaScreen (NVS) Nuclear Receptor Binding Assay for human Retinoic Acid Alpha Receptor Agonism (RAR) (AID 2283361)
Procedure, shortened: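 Cell-free TR-FRET binding read-out with extracted human RARα protein, read 2 h after compound addition. Gain of signal scored against DMSO baseline. Primary screen at a single 25 uM in duplicate; actives then retested in concentration series.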

[17] = target: Retinoic acid receptor alpha (Homo sapiens) (UniProt P10276); test: NVS_NR_hRAR_Antagonist: NovaScreen (NVS) Nuclear Receptor Binding Assay for human Retinoic Acid Alpha Receptor Antagonism (RAR) (AID 2283358)
Procedure, shortened: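 Cell-free TR-FRET binding assay on extracted receptor protein, run in antagonist mode; signal read 2 hours after chemical dosing. Loss of signal was fitted relative to DMSO baseline. Screened at 25 uM in duplicate, actives followed up in concentration series.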

[18] = target: human Constitutive Androstane Receptor (CAR), NR1I3 (gene 9970) (UniProt Q14994); test: NVS_NR_hCAR_Antagonist: NovaScreen (NVS) Nuclear Receptor Binding Assay for human Constitutive Androstane Receptor Antagonism (CAR) (AID 2283344)
human Constitutive Androstane Receptor (CAR), NR1I3 (gene 9970), sequence (Q14994 whole entry, looked up): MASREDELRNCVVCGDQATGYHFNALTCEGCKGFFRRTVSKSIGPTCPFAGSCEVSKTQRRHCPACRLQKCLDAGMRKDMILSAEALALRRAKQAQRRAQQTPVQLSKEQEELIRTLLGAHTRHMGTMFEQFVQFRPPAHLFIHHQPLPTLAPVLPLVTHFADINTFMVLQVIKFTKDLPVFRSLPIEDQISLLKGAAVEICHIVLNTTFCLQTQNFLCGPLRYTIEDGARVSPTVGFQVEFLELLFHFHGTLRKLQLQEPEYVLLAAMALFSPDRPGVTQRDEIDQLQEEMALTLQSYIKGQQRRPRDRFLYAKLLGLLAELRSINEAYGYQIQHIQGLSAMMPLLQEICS
Procedure, shortened: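 Cell-free TR-FRET binding read 1 h after dosing, antagonist mode; loss of signal versus DMSO baseline. Primary screen in duplicate at a single 25 uM; actives retested in concentration series.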

[19] = target: human Thyroid Receptor Alpha (TRa), THRA (gene 7067) (UniProt P10827); test: NVS_NR_hTRa_Antagonist: NovaScreen (NVS) Nuclear Receptor Binding Assay for human Thyroid Receptor Alpha Antagonism (TRa) (AID 2283362);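 also: activity is loss of signal relative to DMSO baseline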
human Thyroid Receptor Alpha (TRa), THRA (gene 7067), sequence (P10827 whole entry, looked up): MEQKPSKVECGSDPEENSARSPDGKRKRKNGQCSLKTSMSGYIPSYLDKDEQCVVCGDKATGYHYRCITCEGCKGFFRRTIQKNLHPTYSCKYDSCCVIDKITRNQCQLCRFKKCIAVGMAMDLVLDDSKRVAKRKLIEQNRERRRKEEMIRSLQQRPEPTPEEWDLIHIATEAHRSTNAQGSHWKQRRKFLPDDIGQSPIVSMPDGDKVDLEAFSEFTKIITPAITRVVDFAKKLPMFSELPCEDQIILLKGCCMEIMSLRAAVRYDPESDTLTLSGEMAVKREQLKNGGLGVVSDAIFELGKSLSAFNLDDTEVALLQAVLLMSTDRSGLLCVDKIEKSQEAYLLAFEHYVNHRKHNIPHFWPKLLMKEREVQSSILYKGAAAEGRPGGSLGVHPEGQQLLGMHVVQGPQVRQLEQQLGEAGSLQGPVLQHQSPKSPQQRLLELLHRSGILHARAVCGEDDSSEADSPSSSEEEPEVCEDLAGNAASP
Procedure, shortened: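 Cell-free AlphaLISA chemiluminescent binding read 1 h after dosing, antagonist mode; signal loss versus DMSO baseline. Primary screen in duplicate at 25 uM, then concentration series for actives.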

[20] = target: rat Mineralocorticoid Receptor (MR), Nr3c2 (gene 25672) (UniProt P22199); test: NVS_NR_rMR: NovaScreen (NVS) Nuclear Receptor Binding Assay for rat Mineralocorticoid Receptor (MR) (AID 2283355)
Procedure, shortened: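 Cell-free radioligand binding to MR in adrenalectomized rat brain supernatant, scintillation counted 24 h after dosing. Loss of signal versus DMSO baseline marks displacement. Primary screen in duplicate at 25 uM; actives retested as concentration series.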

Measured: AC50

COC(=O)c1c(Cl)c(Cl)c(C(=O)OC)c(Cl)c1Cl
inactive: [1] | [2] | [3] | [4]
active: [5] 50 µM

CCc1cc(SCc2sc(-c3ccc(C(F)(F)F)cc3)nc2CN2CCN(c3ccc(OC)cc3)CC2)ccc1OCC(=O)O
active: [6] 40.3 µM | [7] 29 µM | [8] 0.00361 µM | [10] 1.57 µM
inactive: [9]

C=CCCCCCCCCC(=O)O
inactive: [11] | [12] | [1] | [3] | [4] | [5] | [13]

O=C(O)c1cccc(N(Cc2cccnc2)c2ccc(OC(F)F)c(OC(F)F)c2)c1
inactive: [15] | [13]
active: [7] 2.81 µM | [14] 37.1 µM | [9] 4.96 µM

O=C(OC[C@H]1O[C@@H](OC(=O)c2cc(O)c(O)c(OC(=O)c3cc(O)c(O)c(O)c3)c2)[C@H](OC(=O)c2cc(O)c(O)c(OC(=O)c3cc(O)c(O)c(O)c3)c2)[C@@H](OC(=O)c2cc(O)c(O)c(OC(=O)c3cc(O)c(O)c(O)c3)c2)[C@@H]1OC(=O)c1cc(O)c(O)c(OC(=O)c2cc(O)c(O)c(O)c2)c1)c1cc(O)c(O)c(OC(=O)c2cc(O)c(O)c(O)c2)c1
active: [7] 0.472 µM | [9] 6.13 µM | [10] 0.533 µM

Nc1ccc(Nc2ccccc2)cc1
active: [8] 46.3 µM | [10] 14.6 µM
inactive: [11] | [12] | [1]

CCCCCCc1ccc(O)cc1O
inactive: [7] | [8]
active: [14] 92.3 µM | [15] 77.9 µM | [10] 33.7 µM

CCOC(=O)COc1ccc2c(c1)CC(NCC(O)c1cccc(Cl)c1)CC2 (centres undefined)
inactive: [12] | [1] | [3] | [8]

CC[C@H]1CC[C@H](NCc2cc3c(cc2OC)[C@H]2C[C@H]2C(=O)N3C)[C@H](c2ccccc2)N1
inactive: [12] | [1] | [3] | [5] | [16]

CCn1nc(Cc2ccccc2)cc1C1CCN(C[C@H]2C[C@H](N(C)[C@@H](C(=O)O)C(C)C)C[C@@H]2c2cccc(F)c2)CC1
inactive: [1] | [3] | [4] | [5] | [13] | [17] | [10]

CC/C(=C\C(=N/O)C(N)=O)C(C)[N+](=O)[O-] (centres undefined)
inactive: [11] | [1] | [3] | [5] | [13]

CC[C@H](C)C(=O)O[C@H]1C[C@@H](C)C=C2C=C[C@H](C)[C@H](CC[C@@H]3C[C@@H](O)CC(=O)O3)[C@H]21
inactive: [1] | [3] | [4] | [5]
active: [7] 24.9 µM | [2] 31.5 µM

CC(C)=CCCC(C)=CC=O
inactive: [12] | [1] | [3] | [4] | [5] | [8]

COc1cccc(-c2ccc(/C=C\CN3CCCCCC3)cc2Cl)c1
inactive: [18] | [11] | [12] | [1] | [2] | [4] | [13] | [8] | [19]
active: [5] 10.7 µM

Cn1cnc([N+](=O)[O-])c1Sc1ncnc2nc[nH]c12
inactive: [12] | [1] | [3] | [4] | [5] | [13] | [8] | [19]

Oc1ccc2c(c1)-c1ccccc1C2
inactive: [20] | [8] | [10]
active: [6] 25 µM | [7] 8.77 µM | [14] 35.1 µM | [15] 50 µM | [9] 9.66 µM

CN(C)c1ccc(N=NS(=O)(=O)O)cc1
inactive: [18] | [14] | [15]

Nc1nc2ncc(CNc3ccc(C(=O)N[C@@H](CCC(=O)O)C(=O)O)cc3)nc2c(=O)[nH]1
active: [16] 15.8 µM
inactive: [7] | [14] | [15] | [13]

CCCCC(CC)COC(=O)CCCCCCCCC(=O)OCC(CC)CCCC (centres undefined)
active: [1] 12.1 µM | [3] 0.949 µM

O=C(O)c1cc(N=Nc2ccc(S(=O)(=O)Nc3ccccn3)cc2)ccc1O
active: [7] 5.35 µM | [9] 36.5 µM

Cn1c(=O)cc(Oc2ccc(F)cc2F)c2cnc(NCC(C)(C)O)nc21
inactive: [12] | [4] | [13]
active: [1] 50 µM | [3] 24.4 µM | [5] 50 µM | [10] 2.48 µM

CC(C)=CCC/C(C)=C/CO
inactive: [7]

CNS(=O)(=O)c1cc(C(=O)N2CCC(CCN3C4CCC3CC(n3c(C)nc5ccccc53)C4)(c3cccc(F)c3)CC2)c(Cl)cc1F (centres undefined)
inactive: [13] | [8] | [19]
active: [7] 11.3 µM | [2] 8.21 µM | [14] 31.9 µM | [15] 32 µM

CC(C)=CCC/C(C)=C\CO
inactive: [18] | [7] | [2]
